Laboratory results from PubChem BioAssay (NCI).
This is part of a sample that, as a whole, favours compounds with a hit. Of some 79,000 tested, about 15% had one in any assay. Activity calls are given as the source filed them. No stated cut-off is given here; in the data, active means growth inhibition above about 70%; inactive means the rest.

Tests used:
[1] = NCI Yeast Anticancer Drug Screen. Data for the rad52 strain (AID 147);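 further: 0% = growth of vehicle-treated control cultures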; conditions: S. cerevisiae rad52 mutant growth inhibition, stronger effect = higher value
Method in brief: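 The repair-mutant yeast strain was incubated with compounds, then growth was read and inhibition derived relative to vehicle.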

[2] = NCI Yeast Anticancer Drug Screen. Data for the wt1 strain (AID 149);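 further: 0% = growth of vehicle-treated wt1 cultures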; conditions: S. cerevisiae wt1 strain (SPY 50644) growth inhibition, stronger effect = higher value
Method in brief: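 Each compound is tested on wt1 yeast and the loss of growth versus vehicle gives the inhibition value.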

[3] = NCI Yeast Anticancer Drug Screen. Data for the rad50EPP+ strain (AID 151);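 further: 0% = growth of vehicle-treated control cultures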; conditions: S. cerevisiae rad50 mutant strain, stronger effect = higher value
Method in brief: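 Vehicle-normalised growth inhibition; rad50EPP+ yeast strain, altered in DNA damage repair, compound-treated.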

[4] = NCI Yeast Anticancer Drug Screen. Data for the mgt1 strain (AID 153); conditions: S. cerevisiae mgt1 mutant growth inhibition, stronger effect = higher value
Method in brief: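 Vehicle-normalized growth inhibition is determined in mgt1 yeast, a strain selected for a defined alteration in DNA repair or cell cycle control.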

[5] = NCI Yeast Anticancer Drug Screen. Data for the rad50 strain (AID 155);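 further: 0% = growth of vehicle-only cultures of the same strain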; conditions: S. cerevisiae rad50 strain growth inhibition, stronger effect = higher value
Method in brief: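 Vehicle-treated cultures provide the reference for the growth inhibition reported for compound-exposed, repair-deficient yeast.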

[6] = NCI Yeast Anticancer Drug Screen. Data for the mec2-1 strain (AID 157); conditions: S. cerevisiae mec2-1 strain, stronger effect = higher value
Method in brief: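 Mutant yeast (mec2-1) grown with compound; growth inhibition relative to vehicle control reported.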

[7] = NCI Yeast Anticancer Drug Screen. Data for the rad14 strain (AID 159);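 further: 0% = growth of vehicle-treated control cultures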; conditions: S. cerevisiae rad14 strain growth inhibition, stronger effect = higher value
Method in brief: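 Inhibition of growth is reported for a repair-deficient yeast mutant following compound treatment, calculated relative to cultures that received vehicle.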

[8] = NCI Yeast Anticancer Drug Screen. Data for the sgs1 mgt1 strain (AID 161);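 further: 0% = growth of cultures given vehicle only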; conditions: S. cerevisiae sgs1 mgt1 strain, stronger effect = higher value
Method in brief: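 This yeast growth screen uses a strain with defined DNA-repair lesions; compound-treated growth is compared with vehicle-treated growth.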

[9] = NCI Yeast Anticancer Drug Screen. Data for the cln2 rad14 strain (AID 165);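 further: 0% = growth equal to vehicle treated cultures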; conditions: S. cerevisiae cln2 rad14 strain, stronger effect = higher value
Method in brief: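 Readout is yeast growth inhibition versus vehicle-treated controls, using a strain with cln2 and rad14 alterations exposed to compound.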

[10] = NCI Yeast Anticancer Drug Screen. Data for the bub3 strain (AID 167); conditions: S. cerevisiae bub3 mutant strain, stronger effect = higher value
Method in brief: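 Mutant yeast screening strain plus compound; vehicle-treated cultures serve as the 0% inhibition reference.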

[11] = NCI Yeast Anticancer Drug Screen. Data for the wt2 strain (AID 169); conditions: S. cerevisiae wt2 strain growth inhibition, stronger effect = higher value
Method in brief: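 Against vehicle-treated controls, the growth of yeast exposed to each compound was compared, and the inhibition was recorded.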

[12] = NCI Yeast Anticancer Drug Screen. Data for the mlh1 strain (AID 171);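 further: 0% = growth of vehicle-treated control cultures of the same strain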; conditions: S. cerevisiae mlh1 strain growth inhibition, stronger effect = higher value
Method in brief: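 Measured: yeast growth. Reference: vehicle-treated controls. Organism: strain with a defined alteration affecting DNA damage repair or cell cycle control, treated with compound.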

[13] = NCI Yeast Anticancer Drug Screen. Data for the sgs1 strain (AID 173);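 further: 0% = growth of vehicle-only control cultures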; conditions: S. cerevisiae sgs1 mutant, stronger effect = higher value
Method in brief: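 Each compound was added to cultures of the altered yeast strain. Growth was recorded, and inhibition was derived by comparison with vehicle controls.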

[14] = NCI Yeast Anticancer Drug Screen. Data for the mlh1 rad18 strain (AID 175); conditions: S. cerevisiae mlh1 rad18 strain growth inhibition, stronger effect = higher value
Method in brief: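 Genetically defined yeast (DNA repair-deficient) exposed to compounds; growth inhibition determined relative to vehicle.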

[15] = NCI Yeast Anticancer Drug Screen. Data for the rad18 strain (AID 177); conditions: S. cerevisiae rad18 mutant growth inhibition, stronger effect = higher value
Method in brief: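 Vehicle-treated cultures served as the baseline for scoring compound-induced growth inhibition in DNA-repair-mutant yeast.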

[16] = at 5.0 µM (retest, dose inferred, filed as 0.5)
[17] = at 50.0 µM (retest, dose inferred, filed as 5.0)

Measured: growth inhibition

Cc1cccc2c(C(O)CBr)cc(-c3ccc(Cl)cc3)nc12 (stereo unspecified)
inactive: [1]; at 1.2 µM 0% | [1]; at 3.7 µM 20% | [2]; at 1.2 µM -3% | [2]; at 3.7 µM -5% | [3]; at 1.2 µM 1% | [3]; at 3.7 µM 10% | [3]; at 11.0 µM 32% | [3]; at 33.0 µM 40% | [3]; at 100.0 µM 54% | [4]; at 1.2 µM -2% | [4]; at 3.7 µM -1% | [5]; at 1.2 µM 0% | [5]; at 3.7 µM 11% | [5]; [16] 3% | [6]; at 1.2 µM 0% | [6]; at 3.7 µM 4% | [6]; [16] 1% | [6]; at 100.0 µM 51% | [7]; at 1.2 µM -4% | [7]; at 3.7 µM 3% | [8]; [16] 3% | [9]; [16] -10% | [10]; at 1.2 µM 0% | [10]; at 3.7 µM 8% | [10]; [16] -1% | [10]; at 100.0 µM 45% | [11]; at 1.2 µM -4% | [11]; at 3.7 µM -6% | [12]; at 1.2 µM -5% | [12]; at 3.7 µM 1% | [12]; at 100.0 µM 48% | [13]; at 1.2 µM -2% | [13]; at 3.7 µM 7% | [14]; [16] 1% | [15]; at 1.2 µM -3% | [15]; at 3.7 µM 17%
active: [1]; at 11.0 µM 98% | [1]; at 33.0 µM 96% | [1]; at 100.0 µM 87% | [2]; at 11.0 µM 98% | [2]; at 33.0 µM 97% | [2]; at 100.0 µM 91% | [4]; at 11.0 µM 98% | [4]; at 33.0 µM 97% | [4]; at 100.0 µM 92% | [5]; at 11.0 µM 98% | [5]; at 33.0 µM 96% | [5]; [17] 93% | [5]; at 50.0 µM 93.8% | [5]; at 100.0 µM 88% | [6]; at 11.0 µM 99% | [6]; at 33.0 µM 97% | [6]; [17] 96% | [6]; at 50.0 µM 96.1% | [7]; at 11.0 µM 99% | [7]; at 33.0 µM 97% | [7]; at 100.0 µM 88% | [8]; [17] 95% | [8]; at 50.0 µM 95.7% | [9]; [17] 95% | [9]; at 50.0 µM 92.8% | [10]; at 11.0 µM 98% | [10]; at 33.0 µM 96% | [10]; [17] 96% | [10]; at 50.0 µM 92.5% | [11]; at 11.0 µM 98% | [11]; at 33.0 µM 96% | [11]; at 100.0 µM 88% | [12]; at 11.0 µM 98% | [12]; at 33.0 µM 95% | [13]; at 11.0 µM 98% | [13]; at 33.0 µM 96% | [13]; at 100.0 µM 90% | [14]; [17] 95% | [14]; at 50.0 µM 95.3% | [15]; at 11.0 µM 98% | [15]; at 33.0 µM 95% | [15]; at 100.0 µM 88%

CCCC/C=C/C(CC)(C(=O)OCC)C(=O)OCC
inactive: [1]; at 1.2 µM -1% | [1]; at 3.7 µM -2% | [1]; at 11.0 µM -4% | [1]; at 33.0 µM -1% | [1]; at 100.0 µM -2% | [2]; at 1.2 µM -2% | [2]; at 3.7 µM -3% | [2]; at 11.0 µM -5% | [2]; at 33.0 µM -7% | [2]; at 100.0 µM -9% | [3]; at 1.2 µM -2% | [3]; at 3.7 µM 1% | [3]; at 11.0 µM -2% | [3]; at 33.0 µM 3% | [3]; at 100.0 µM 39% | [4]; at 1.2 µM -3% | [4]; at 3.7 µM -1% | [4]; at 11.0 µM -2% | [4]; at 33.0 µM -5% | [4]; at 100.0 µM -3% | [5]; at 1.2 µM -2% | [5]; at 3.7 µM -4% | [5]; [16] -9% | [5]; at 11.0 µM -3% | [5]; at 33.0 µM -3% | [5]; [17] -11% | [5]; at 50.0 µM 3.6% | [5]; at 100.0 µM -6% | [6]; at 1.2 µM 0% | [6]; at 3.7 µM -1% | [6]; [16] 5% | [6]; at 11.0 µM -2% | [6]; at 33.0 µM -1% | [6]; [17] 43% | [6]; at 50.0 µM -11.7% | [6]; at 100.0 µM -1% | [7]; at 1.2 µM -2% | [7]; at 3.7 µM -5% | [7]; at 11.0 µM -2% | [7]; at 33.0 µM -1% | [7]; at 100.0 µM 1% | [8]; [16] -3% | [8]; [17] 33% | [8]; at 50.0 µM 10.6% | [9]; [16] 6% | [9]; [17] 24% | [9]; at 50.0 µM 16.6% | [10]; at 1.2 µM 0% | [10]; at 3.7 µM -1% | [10]; [16] 11% | [10]; at 11.0 µM 1% | [10]; at 33.0 µM 6% | [10]; [17] 52% | [10]; at 50.0 µM 24.1% | [10]; at 100.0 µM 11% | [11]; at 1.2 µM -3% | [11]; at 3.7 µM -4% | [11]; at 11.0 µM -5% | [11]; at 33.0 µM -5% | [11]; at 100.0 µM -5% | [13]; at 1.2 µM -2% | [13]; at 3.7 µM 1% | [13]; at 11.0 µM 0% | [13]; at 33.0 µM 0% | [13]; at 100.0 µM 5% | [14]; [16] 7% | [14]; [17] 36% | [14]; at 50.0 µM -8.65% | [15]; at 1.2 µM -1% | [15]; at 3.7 µM 3% | [15]; at 11.0 µM 4% | [15]; at 33.0 µM 3% | [15]; at 100.0 µM 7%
